Here are results for 21 compounds from ChEMBL document CHEMBL3988442, “University of Dundee, Small-Polar-MMV Screening Library” (2021).

The assay concerns the target AMP-activated protein kinase, AMPK (Homo sapiens) (UniProt P54646+O43741+P54619+Q9UGJ0+Q9Y478+Q13131+Q9UGI9). As to the kind of experiment: AMP-dependent Kinase enzyme assay. An in vitro enzyme assay that detects ADP turnover that is directly proportional to AMPK activity. This uses naive AMPK that is activated during the assay with MK-8722. The assay is classed as functional. On the set-up: scale not given: direction of the effect not stated beside the values. As to conditions: 30 µM.
Take `CC(C(=O)NC1(C#N)CCCCC1)N1CCc2c(ncn2C2CC2)C1` (stereo unspecified): the Percent Effect was -1.93%.
The value for `CCNC(=O)[C@@H]1C[C@@H](N)CN1C(=O)c1[nH]c2ccccc2c1CC` was 13.5%.
The value for `CN(CC(=O)NCC(=O)Nc1ccc(F)cc1)Cc1cccs1` was -1.85%.
In the case of `CC(=O)NCCCNC(=O)N1CCN(c2cc(F)ccc2F)CC1` it was 6.39%; in that of `CN(CCO)Cc1cc(Cl)ccc1OCC(O)CN1CCCCCC1` (stereo unspecified), 0.752%.
`CN1CCCC1c1ccnc2nccn12` (stereo unspecified): the Percent Effect amounted to 6.44%.
The value for `CC(C)Cc1noc(CN(C)C2CCCC2)n1` was 10.7%.
In the case of `CN(C)c1ccccc1C(=O)N1CCCC(c2ccc(C(=O)O)cc2)C1` (stereo unspecified) it was -3.47%; in that of `CN1C(=O)c2ccc(C(=O)N(Cc3cnn(C)c3)C3CC3)cc2C1=O`, 11.4%.
The value for `CCc1cnc(CNC(=O)NCCc2ccc(O)cc2)s1` was 47.9%.
In the case of `Cc1ccc(N2CCCN(C(=O)CCc3ccsc3)CC2)nn1`, the Percent Effect was -4.33%.
Consider `CCC(CNC(=O)c1cccc(S(=O)(=O)NC)c1)N1CCCC1` (stereo unspecified), for which the Percent Effect is 0.599%.
In the case of `CC(=O)N[C@H]1CCN(C(=O)c2cc(Cn3cnc4ccccc43)[nH]n2)C1` it was -3.06%; in that of `CC(C)(C)c1nc(CC(=O)NCCC(=O)Nc2ccncc2)cs1`, -4.57%.
Consider `Cc1ccc(NC(=O)NCCn2cnc(C)c(C)c2=O)cc1F`, for which the Percent Effect came to 1.89%.
In the case of `CC(C)c1nnc(CN2CC(n3cccn3)C2)o1` it was -4.54%.
In the case of `COCCCN1CC2(CCN(C(=O)c3ncc(F)cc3F)CC2)CC1=O` it was -0.49%.
In the case of `Cc1csc(CCNC(=O)N2CCC(NC(=O)OC(C)(C)C)CC2)n1` it was -1.4%; in that of `CCc1nnc(CNC(=O)CCC2CCCCN2C)s1` (stereo unspecified), -10.9%.
For the compound `NC(=O)CN(Cc1ncc(-c2ccc(Cl)cc2)o1)C1CCCC1`, the Percent Effect is -5.3%.
The value for `CC1CN(c2ncnc3sccc23)CCN1c1nccs1` (stereo unspecified) was 16.9%.
